# Hits are enriched below; roughly 2.9% of the tested compounds scored in any of these assays.
# Rango release inh: inhibition of RanGTP-driven Rango-importin beta dissociation; O95149+P62826; Biochemical FRET Rango-importin beta, RanGTP-induced dissociation; Potency, µM (series often up to 46.1 µM), without a hit: at the top dose activity change, negative = inhibition; 0.071% of 340,000 active; AID 540253; also: potency is read from the fitted curve at half-maximal effect; % of control where 0% means no effect; nearly all actives have a fitted effect of over 45% in size
#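 Compounds sat 5 min at room temperature with 0.1 uM Rango biosensor plus 0.25 uM importin beta, then FRET pre-read. RanGTP-RCC1 (0.6 uM Ran, 2mM GTP, 0.2 uM RCC1) added for 45 min, and the CFP/YFP post-read measured blocked complex dissociation.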
# Mm-Cpn inhibitor: inhibitors of Methanococcus maripaludis chaperonin TRiC (MmCpn); Potency, µM (titrated, usually from 76.9 µM), inactives show at the top dose activity, negative = inhibition, actives largely listed as inhibitors; purified Mm-Cpn ATPase, ADP Transcreener TR-FRET; 0.031% of 330,000 active; active = well fitted inhibition curve with a large enough effect; inconclusive = small, poorly fitted or top-dose-only effect; also: potency is read from the fitted curve at half-maximal effect; % is scaled to controls: 0 for no effect and ±100 for the full control effect; nearly all actives have a fitted effect of over 80% in size
#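 Reaction buffer contained 30 mM Tris pH 7.4, 100 mM KCl, 5 mM MgCl2 and 1 mM DTT. Mm-CPN (25 nM final) hydrolysed 10 uM ATP over 30 min at 37°C; ADP was read by HTRF.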
# Rango-impB inh: prevents formation of the Rango-importin beta complex. Q14974. Rango CFP/YFP FRET sensor + importin beta, 45 min. Potency, µM (highest dose often 92.2 µM), without a hit: top-dose inhibition of complex formation. 0.031% of 340,000 active;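 also: potency is read from the fitted curve at half-maximal effect; 0% = DMSO wells and 100% = buffer wells lacking importin beta; nearly all actives have a fitted effect of over 15% in size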
#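 Inhibition scored from the CFP 486 nm/YFP 530 nm FRET ratio 45 min after adding 0.125 microM importin beta to 50 nM Rango biosensor preincubated 5 min with compound (room temperature, PBS with DTT, Tween-20, BSA). No-importin wells as positive control.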
# DRD3 agonist: activates the human D3 dopamine receptor; D3R DiscoveRx beta-arrestin cells, luminescence, 90 min; max activation, %; 0.58% of 410,000 active; in the data active = max activation above about 30%; also: 0% is about no effect
#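 Agonist-mode cell screen: cells plated at 1500/well and incubated overnight at 37 °C, then exposed to library compounds for 90 min at 37 °C. Detection reagent was added for 30–60 min at room temperature, and luminescence was read.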
# TSG101-PTAP inh: blocks PTAP/TSG101 interaction to inhibit HIV-1 budding | Q99816 | Fluorescence polarization, FITC-PTAP peptide / Tsg101 binding | Potency, µM (doses to about 115 µM), for inactives: at the top dose activity change, negative = inhibition, actives largely listed as inhibitors | 340,000 tested, under 10 active; active = well fitted inhibition curve with a large enough effect in the main read-out, with a control signal flat, not every such curve was filed as active; inconclusive = small, poorly fitted or top-dose-only effect, or effect the other way, or a change in a side signal; inactive = no such curve, though single readings can be large or run the other way; also: potency is read from the fitted curve at half-maximal effect; % of control where 0% means no effect
# Target sequence (Q99816 whole entry, looked up): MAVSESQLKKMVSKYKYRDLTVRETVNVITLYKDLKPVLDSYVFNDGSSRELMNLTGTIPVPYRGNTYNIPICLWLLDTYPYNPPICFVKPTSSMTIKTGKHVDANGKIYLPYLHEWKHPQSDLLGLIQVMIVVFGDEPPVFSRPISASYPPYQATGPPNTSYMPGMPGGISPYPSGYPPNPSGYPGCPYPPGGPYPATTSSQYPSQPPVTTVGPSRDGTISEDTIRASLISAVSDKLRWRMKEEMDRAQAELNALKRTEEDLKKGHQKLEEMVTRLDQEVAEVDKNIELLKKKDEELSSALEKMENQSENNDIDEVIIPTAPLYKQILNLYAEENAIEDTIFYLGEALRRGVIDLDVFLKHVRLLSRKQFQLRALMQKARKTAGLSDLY
#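 FP read-out: FITC-PTAP peptide, 50 nM final, binding Tsg101 binding domain, 10 uM final; 20 min, r.t.; 10 mM HEPES pH 7.5, 0.15 M NaCl, 0.01% Tween 20, 3 mM EDTA, 0.1 mM TCEP.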
# D3 antag: D3 dopamine receptor (human) antagonism; D3R cells, DiscoveRx beta-arrestin luminescence, antagonist mode; stronger effect = lower value; max response, negative = inhibition, %; 2.5% of 360,000 active; in the data active = max response below about -50%; inconclusive = no clear call, values can overlap the other calls; also: % is scaled to controls: 0 for no effect and ±100 for the full control effect
#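 Cells expressing the human receptor were seeded at 1500 cells/well, incubated overnight at 37 degrees C in 5% CO2, then exposed to library compounds with dopamine controls for 90 minutes at 37 degrees C before luminescent detection.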
# Active calls of the source: *; ? = inconclusive; nt = no result given. Unless noted, calls follow the shape of the full dose curve.
SMILES,Rango release inh,Mm-Cpn inhibitor,Rango-impB inh,DRD3 agonist,TSG101-PTAP inh,D3 antag
Cc1c(N=C2Nc3cccc4cccc2c34)c(=O)n(-c2ccccc2)n1C,2.6µM*,-1%,?,-24,?,1
CCN1CCN(CCCNC(=O)Cn2cc3c(n2)CCCC3)CC1,17%,1%,-2%,3,-7%,-7
CC(C)c1ccc(NC(=O)[C@H]2O[C@@H]3OC(C)(C)O[C@@H]3[C@H]3OC(C)(C)O[C@H]32)cc1,nt,nt,nt,-6,nt,nt
CCC(=O)Nc1ccccc1-c1nnn(CC(=O)N2c3ccccc3CC2C)n1 (stereo unspecified),14%,3%,-1%,-11,-5%,-17
Cc1ccc(Cn2c(=O)n(Cc3ccco3)c(=O)c3oc4ccccc4c32)cc1,nt,nt,nt,-12,nt,nt
CCc1nn(Cc2ccc(Cl)cc2)c(=O)c2cc3cc(C)ccc3n12,nt,nt,nt,0,nt,nt
Cc1cc(N2CCOCC2)nc2ccccc12,-14%,-1%,0%,2,-5%,11
CC1(c2nnc(-c3ccccc3)o2)CC(c2ccc(F)cc2)=NO1 (stereo unspecified),7%,-2%,4%,17,-5%,0
c1ccc(-n2cc(CNCCc3cscn3)c(-c3ccc4c(c3)OCO4)n2)cc1,20%,-2%,?,-24,0%,-62*
COC1=C(N)C(=O)c2nc(-c3nc(C(=O)O)c(C)c(-c4ccc(OC)c(OC)c4O)c3N)ccc2C1=O,?,-11%,?,-102,-3%,-118*
C[C@@H]1CN([C@H](C)CO)C(=O)Cc2cc(NS(=O)(=O)c3ccc(F)cc3)ccc2O[C@H]1CN(C)Cc1ccc(C(=O)O)cc1,1%,2%,0%,6,-1%,-5
Fc1cc(F)cc(-c2c(-c3ccccc3)ncc3ccc(F)cc23)c1,-8%,0%,-2%,-16,nt,-19
CN(C)CC/C=C1/c2cc(F)ccc2Sc2ccc(Cl)cc21,25%,nt,-2%,-14,-3%,-84*
Cc1ccc(C)c2sc(NC(=O)c3ccc(N4CCCCC4)c([N+](=O)[O-])c3)nc12,0%,-1%,0%,5,-5%,-59*
Oc1ccc(Br)cc1C=Nc1ccc2c3c(cccc13)CC2,-8%,-9%,?,-6,1%,-54*
Cc1cc(OCC(O)CN2CCc3ccccc3C2)ccc1Cl (stereo unspecified),6%,1%,-5%,-20,-5%,-98*
Cn1c(N)c(C(=O)COC(=O)c2cc(C3CC3)nc3ccccc23)c(=O)n(Cc2ccccc2)c1=O,?,0%,?,36*,2%,3
CCOC(=O)/C(=C\c1cccnc1)C(=O)c1cc(C(C)=O)c(Nc2ccccc2)s1,?,?,?,-30,-2%,-130*
Cc1cc(-n2c(SCC(=O)Nc3ccc(Br)cc3)nc3n[nH]c(C)c3c2=N)ccc1Cl,-7%,-2%,-3%,0,0%,-17
CCN(CC)CCNC(=O)c1nn(C)c2c1CS(=O)(=O)c1ccccc1-2,nt,nt,nt,-15,nt,nt
Cn1nnc2c[n+](CC(=O)c3ccc4ccccc4c3)cc(Br)c21,-4%,-2%,0%,-12,-1%,-53*
CCOC(=O)[C@H](CCc1ccccc1)N[C@H]1CCCN2CCC[C@@H](C(=O)O)N2C1=O,nt,nt,nt,-11,nt,nt
Cc1ccc(Cl)cc1NC(=O)c1sc2nc(-c3ccccc3)cn2c1C,nt,nt,nt,-12,nt,nt
Cc1ccc(S(=O)(=O)N2CCN(C3CC4CCC3C4)CC2)cc1 (stereo unspecified),8%,0%,5%,-23,-2%,-61*
COC(=O)C(=C/C(C)=C/c1cccnc1)C(=O)OC,20%,-1%,-2%,1,0%,-52*
SMILES,Rango release inh,Mm-Cpn inhibitor,Rango-impB inh,DRD3 agonist,TSG101-PTAP inh,D3 antag
O=C(/C=C/c1cccc(Br)c1)NC1CCN(Cc2ccccc2)CC1,7%,3%,2%,-9,-2%,-61*
Oc1cc2c(c(Cl)c1O)CCNCC2c1ccccc1 (stereo unspecified),-2%,nt,?,nt,-2%,nt
CN(CCOC(=O)c1ccc2c(c1)OCCO2)C(C)(C)C,1%,1%,9%,-8,-1%,10
CCCn1cc(S(=O)(=O)CC(=O)NC2CCCCC2)c2ccccc21,16%,-2%,-1%,-25,-4%,-66*
CCNc1nc(N)c(C(=O)c2ccc(Cl)s2)s1,-10%,-2%,?,-2,-11%,-51*
CC1C/C(=N/N2C(=O)CSC2=S)CC(C)(C)C1 (stereo unspecified),-19%,-1%,2%,-7,-4%,-63*
COc1ccc(C(CNC(=O)Cc2ccc3ccccc3c2)N(C)C)cc1 (stereo unspecified),0%,1%,-1%,-6,-9%,-19
Cc1c(Cl)cccc1NC(=O)CN1CCC(C(O)(c2ccccc2)c2ccccc2)CC1,-4%,1%,0%,-64,0%,-62*
O=c1oc2c(-c3ccc([N+](=O)[O-])cc3)cc(O)cc2s1,-11%,1%,-2%,-5,-1%,-56*
COc1ccccc1CNc1nc(-c2ccco2)nn1S(=O)(=O)c1ccc(Cl)cc1,nt,nt,nt,1,nt,nt
Cc1ccc2c(c1)C(=C(C#N)C#N)C(=O)N2CCN1CCOCC1,-2%,-1%,?,-2,-4%,-15
O=[N+]([O-])c1ccc(Oc2ccc(N=C=S)cc2)cc1,nt,nt,nt,3,nt,nt
O=[N+]([O-])c1cccc(-c2ccc(/C=N/Nc3nc(N4CCCCC4)nc(N4CCCCC4)n3)o2)c1,0%,1%,-1%,52*,-3%,108
COc1ccc(OCC(=O)NNC(=O)c2ccccn2)cc1,-12%,1%,-4%,-9,-5%,-82*
COc1cccc(NC(=O)[C@H](NC(=O)[C@@H]2Cc3ccccc3CN2)c2ccccc2)c1,15%,-1%,14%,-18,-6%,-92*
CCN1C(=O)[C@H]2[C@@H](c3ccc(C)cc3)N3C(=O)N(c4ccc(C)cc4)C(=O)[C@@]3(Cc3ccccc3)[C@H]2C1=O,-3%,-5%,0%,48*,0%,43
CCOc1ccc(-c2cc(C(=O)N/N=C/c3cccnc3)c3ccccc3n2)cc1,13%,1%,-2%,0,-4%,14
COc1cc(OC)c(OC)cc1CN1CCCC(C(=O)N2CCCCC2)C1 (stereo unspecified),-13%,0%,1%,-4,-2%,?
O=C(CCN1CCN(c2ccccc2F)CC1)Nc1ccc(F)cc1,1%,0%,-1%,26,-3%,-73*
CCC(C)NC(=O)c1cccc(NC(=O)c2nsc3ccccc23)c1 (stereo unspecified),nt,nt,nt,-5,nt,nt

# Source: PubChem
